Consider eight compounds from PubChem BioAssay.

Active and inactive are the calls of the source.

One test deals with Lefty1. Nature of the test: Lefty1 protein binding to printed compounds – biochemical, small-molecule microarray, 635/667 nm fluorescence, primary screen (AID 1139). Conditions: fluorescence 635/667, higher = more signal.
For test [1], the system named is wheat germ agglutinin (Triticum aestivum), Alexa647-labelled. Description: Alexa647-WGA lectin binding to printed small molecules – biochemical, small-molecule microarray, 635/667 nm fluorescence, artefact control for SMM control-protein annotation, profiling panel (AID 1140).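 Also: score merges 667 nm feature emission with signal to noise over triplicate slides.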 Conditions: WGA-A647 binding, 635 nm fluorescence, higher = more signal.
In test [2] the target is Luciferin 4-monooxygenase (Photinus pyralis) (UniProt P08659). Description: inhibition of purified Photinus pyralis luciferase – biochemical, luminescence, purified enzyme, 2006 set, primary screen (AID 1141).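 Also: cell-free assay with purified firefly luciferase at 100 ng per well in PBS; test concentration not given here.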 Conditions: purified firefly luciferase, SteadyGlo luminescence, 30 min; higher = more signal, called active from +8 up or from −8 down.
Test [3] deals with Wnt5a (protein binding on small-molecule microarray). Description: small molecules binding Wnt5a protein – biophysical, small-molecule microarray, 635/667 nm fluorescence, primary screen (AID 1142).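 Also: fluorescence read at 667 nm with signal to noise per printed feature.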 Conditions: 635 nm fluorescence, higher = more signal.
Test [4] can be described thus: ATP-based viability of Huh7 replicon cells – cell-based, CellTiter-Glo luminescence, basal, 48 h, cytotoxicity control for HCV replication inhibitor project, primary screen (AID 1143).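 Also: Huh7 hepatoma cells carrying a hepatitis C replication reporter with no stimulus; test concentration not given here.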 Conditions: higher = more signal, called active from +8 up or from −8 down. On the technique in general: In antiviral work, replicon cells carry a viral genome segment that copies itself.

Test [5] can be described thus: basal CRE-LacZ reporter activity in PC12 – cell-based, unstimulated, primary screen (AID 1145). Conditions: no forskolin, luminescence, 4.5 h, higher = more signal, called active from +8 up or from −8 down.
A short description of test [6]: forskolin-driven CRE-LacZ activity in PC12 – cell-based, CRE-LacZ reporter, forskolin-stimulated, primary screen (AID 1146).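 Also: PC12 cells with 6xCRE LacZ reporter stimulated by forskolin 10 µM; beta-galactosidase reporter signal reflecting CREB driven transcription.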 Conditions: luminescence, 4.5 h, higher = more signal, called active from +8 up or from −8 down.
Test [7] addresses Streptavidin (Streptomyces avidinii) (UniProt P22629). Nature of the test: compounds binding control protein streptavidin – biophysical, small-molecule microarray, 635/667 nm fluorescence, artefact control for SMM compound annotation, primary screen (AID 1147).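 Also: signal reflects streptavidin binding to arrayed compounds as a control protein.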 Conditions: higher = more signal.
Test [8] in a line: probe aInhba binding on compound microarray – biochemical, small-molecule microarray, 635/667 nm fluorescence, primary screen (AID 1148).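 Also: score merges 667nm spot fluorescence with signal-to-noise for antibody binding to printed compounds.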 Conditions: higher = more signal.
The target in test [9] is Torsin-1A (Homo sapiens) (UniProt O14656). Nature of the test: TOR1A wild-type binding on microarray – cell lysate, small-molecule microarray, lysate, 635/667 nm, primary screen (AID 1149). Conditions: COS7 hTOR1A-WT lysate, 635 nm fluorescence, higher = more signal.
Test [10] shares this target. Nature of the test: torsin A mutant lysate binding on microarrays – cell lysate, small-molecule microarray, COS7 lysate, 635/667 nm fluorescence, primary screen (AID 1150).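 Also: score pools 667 nm emission and signal to noise measuring lysate protein binding.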 Conditions: COS7 hTOR1A mutant lysate, 635 nm fluorescence, higher = more signal.
For test [11], the system named is Sonic hedgehog protein (Shh). Nature of the test: Sonic hedgehog microarray binding compounds – biochemical, small-molecule microarray, 635/667 nm fluorescence, primary screen (AID 1151).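 Also: Shh protein binding to compounds spotted on small-molecule microarray slides; score combines spot fluorescence intensity with signal-to-noise across triplicate slides.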 Conditions: 635 nm fluorescence, higher = more signal.
Test [12] is described as follows: optical density shifts of acrAB sulA E. coli – strain DRC41, OD650, 48 h, E. coli filamentation inducer project, primary screen (AID 1152).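 Also: E. coli MC1000 strain DRC41 lacking acrAB efflux pump and sulA.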 Conditions: higher = more signal, called active from +8 up or from −8 down.
Test [13] in a line: probe aLefty1 binding on compound microarray – biochemical, small-molecule microarray, 635/667 nm fluorescence, primary screen (AID 1153).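 Also: score merges spot fluorescence with signal-to-noise ratio from the scanned slide images.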 Conditions: higher = more signal.
Test [14] can be described thus: plasmodial surface anion channel blockers, osmotic lysis – cell-based, P. falciparum Indochina, OD700, 1 h, primary screen (AID 1154). Conditions: P. falciparum Indochina infected RBC osmotic lysis, higher = more signal, called active from +8 up or from −8 down.
Test [15] in a line: plasmodial surface anion channel blockers, osmotic lysis – cell-based, P. falciparum Indochina, OD700, 2 h, primary screen (AID 1155).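 Also: lysis reports solute entry through the parasite surface anion channel PSAC.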 Conditions: P. falciparum Indochina infected erythrocytes, higher = more signal, called active from +8 up or from −8 down.
A short description of test [16]: changes in parasitized red cell lysis, either direction – P. falciparum Indochina, OD700, 3 h, PSAC antagonist project, primary screen (AID 1156). Conditions: P. falciparum-infected erythrocytes, osmotic lysis, higher = more signal, called active from +8 up or from −8 down.
The nature of test [17]: plasmodial surface anion channel blockers, osmotic lysis – cell-based, P. falciparum Indochina, OD700, 18 h, primary screen (AID 1157). Conditions: P. falciparum Indochina infected erythrocytes, osmotic lysis OD700, 18 h; higher = more signal, called active from +8 up or from −8 down.
Test [18] is described as follows: S6 kinase pathway phospho-S6 level changes – cell-based, A549, cytoblot, luminescence, serum-stimulated, primary screen (AID 1158).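 Also: serum-stimulated A549 lung adenocarcinoma cells; signal is phosphorylated S6 detected by cytoblot immunostaining with HRP secondary.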 Conditions: 5 h, higher = more signal.
Test [19] has as its target NADPH oxidase 2 (Homo sapiens) (UniProt P04839). Nature of the test: compounds shifting NOX2 Amplex Red fluorescence – cell-based, HEK293-NOX2, PMA-stimulated, NOX inhibitor project, primary screen (AID 1159). Also: test concentration not given here. Conditions: 45 min, higher = more signal, called active from +8 up or from −8 down.

Chain of Streptavidin (Streptomyces avidinii) (P22629 whole entry, looked up): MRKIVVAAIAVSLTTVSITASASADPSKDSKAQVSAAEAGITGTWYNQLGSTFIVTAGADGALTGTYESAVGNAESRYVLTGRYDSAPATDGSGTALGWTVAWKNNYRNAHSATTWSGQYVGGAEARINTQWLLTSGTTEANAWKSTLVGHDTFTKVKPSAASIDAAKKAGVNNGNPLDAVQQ
Chain of Torsin-1A (Homo sapiens) (O14656 whole entry, looked up): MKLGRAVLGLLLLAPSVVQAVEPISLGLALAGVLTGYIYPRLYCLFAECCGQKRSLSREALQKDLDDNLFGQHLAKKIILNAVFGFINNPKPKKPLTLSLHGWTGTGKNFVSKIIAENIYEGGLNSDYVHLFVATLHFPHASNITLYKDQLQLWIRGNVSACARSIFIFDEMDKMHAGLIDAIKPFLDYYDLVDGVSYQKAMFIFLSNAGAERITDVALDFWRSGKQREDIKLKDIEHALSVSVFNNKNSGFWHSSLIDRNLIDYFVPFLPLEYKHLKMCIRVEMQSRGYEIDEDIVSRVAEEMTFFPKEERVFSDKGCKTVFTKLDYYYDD
Chain of Luciferin 4-monooxygenase (Photinus pyralis) (P08659 whole entry, looked up): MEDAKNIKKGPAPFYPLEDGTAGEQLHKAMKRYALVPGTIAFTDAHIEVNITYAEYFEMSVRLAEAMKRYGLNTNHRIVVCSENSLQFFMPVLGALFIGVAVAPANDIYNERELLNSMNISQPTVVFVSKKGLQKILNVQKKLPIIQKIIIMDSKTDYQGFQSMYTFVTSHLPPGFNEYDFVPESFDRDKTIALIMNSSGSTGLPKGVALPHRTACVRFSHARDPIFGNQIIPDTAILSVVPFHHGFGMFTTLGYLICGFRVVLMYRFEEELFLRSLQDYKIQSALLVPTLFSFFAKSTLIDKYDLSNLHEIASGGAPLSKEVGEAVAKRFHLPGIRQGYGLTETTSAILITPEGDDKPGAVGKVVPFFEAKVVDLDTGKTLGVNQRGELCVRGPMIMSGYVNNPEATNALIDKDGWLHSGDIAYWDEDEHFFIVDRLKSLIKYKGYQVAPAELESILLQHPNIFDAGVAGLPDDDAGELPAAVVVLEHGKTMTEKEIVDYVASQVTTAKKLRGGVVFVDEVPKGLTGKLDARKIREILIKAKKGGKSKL
Chain of NADPH oxidase 2 (Homo sapiens) (P04839 whole entry, looked up): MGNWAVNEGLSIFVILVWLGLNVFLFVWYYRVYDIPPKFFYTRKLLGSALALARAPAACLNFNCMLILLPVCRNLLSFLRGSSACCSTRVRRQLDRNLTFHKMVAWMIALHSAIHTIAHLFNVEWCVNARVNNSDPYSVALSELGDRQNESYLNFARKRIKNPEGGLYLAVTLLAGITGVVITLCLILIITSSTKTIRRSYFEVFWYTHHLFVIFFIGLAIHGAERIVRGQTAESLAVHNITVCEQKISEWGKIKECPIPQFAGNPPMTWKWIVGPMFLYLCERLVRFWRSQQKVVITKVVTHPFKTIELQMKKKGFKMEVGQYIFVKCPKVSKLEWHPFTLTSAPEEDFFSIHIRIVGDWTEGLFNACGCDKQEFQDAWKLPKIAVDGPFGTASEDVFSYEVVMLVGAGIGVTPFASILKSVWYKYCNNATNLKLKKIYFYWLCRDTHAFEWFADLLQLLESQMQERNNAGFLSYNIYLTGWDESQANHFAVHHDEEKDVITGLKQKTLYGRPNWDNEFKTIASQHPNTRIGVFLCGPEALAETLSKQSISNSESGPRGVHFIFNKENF

Turning to `COc1ccc([Si](C)(C)[C@H]2[C@H](CC(=O)N3Cc4ccccc4C[C@H]3CO)O[C@@]3(C(=O)N(Cc4cccc(N5C(=O)COc6ccccc65)c4)c4ccccc43)[C@@H]2C)cc1`, the composite z-score was 1.44 in the test with Lefty1; 0.862 in test [1]; 0.283 in test [3]; 0.22 in test [7]; -0.0986 in [8]; 0.562 with Torsin-1A (Homo sapiens) [9]. For the same compound, the composite z-score with Torsin-1A (Homo sapiens) [10] is 0.212; in [11], 2; in test [13] it was -0.0035. The z-score in [2] is -0.961 (inactive); in test [4], -3.87 (inactive); in [5], 3.47 (inactive); in test [6], -1.86 (inactive); in test [12], 0.578 (inactive); in test [14], 3.46 (inactive). In addition, the z-score in test [15] is 1.76 (inactive); in [16] it was 1.69 (inactive); in test [17], 1.04 (inactive); in test [18], 0.0515; in test [19] it was -1.37 (inactive).
For `CC(C)[C@@H](C(=O)O)n1cc(-c2ccccn2)nn1`, the composite z-score is 0.0234 in the test with Lefty1; 0.957 in test [1]; -0.267 in [3]; 0.62 in test [7]; 0.202 in test [8]; 0.417 with Torsin-1A (Homo sapiens) [9]. The figures for the composite z-score (in the test with Torsin-1A (Homo sapiens) [10]; in test [11]; in [13]) were 0.567, 0.673 and -0.0559, respectively. For the same compound, the z-score in [2] is -0.495 (inactive); in test [4], 0.715 (inactive); in [5] it was -0.201 (inactive); in test [6] it was 0.159 (inactive); in test [12] it was 2.01 (inactive); in [14], -0.0828 (inactive). Further, the z-score in test [15] was 0.0486 (inactive); in [16] it was 0.322 (inactive); in test [17] it was 0.0401 (inactive); in test [18], 0.0264; in [19], -0.847 (inactive).
Take `CC(C)C(CO)N1C(=O)[C@@H]2C3C(=O)OCCC/C=C\[C@H]3OC23C=CCN(C(C)C)C(=O)[C@@H]13` (stereo not given in full): the composite z-score in the test with Lefty1 was -0.278; in [1], -1.14; in [3], -0.0608; in test [7], -0.643; in test [8], 0.0228; with Torsin-1A (Homo sapiens) [9], 0.286. For the same compound, the composite z-score in the test with Torsin-1A (Homo sapiens) [10] was 0.703; in [11], 0.321; in test [13], -0.142. Also, the z-score in [2] was -0.774 (inactive); in test [4], 0.303 (inactive); in test [5], 0.333 (inactive); in [6], -1.18 (inactive); in test [12], 2.21 (inactive); in test [14] it was -0.0173 (inactive). Moreover, the z-score is -0.96 (inactive) in [15]; -0.677 (inactive) in [16]; -1.36 (inactive) in [17]; 0.225 in test [18]; 0.914 (inactive) in test [19].
With `CCCC[C@@H](O)C1=C(C)C[C@H]2C(=O)N(C)C(=O)[C@H]2[C@H]1CO`, the composite z-score with Lefty1 was 0.776; in [1], 1.12; in [3], -0.0163; in test [7], -0.242; in [8], -0.0736; in the test with Torsin-1A (Homo sapiens) [9] it was 0.0651. In addition, the figures for the composite z-score (in the test with Torsin-1A (Homo sapiens) [10]; in test [11]; in test [13]) were -0.0216, 1.18 and -0.239, respectively. Further, the z-score in test [2] is -1.41 (inactive); in test [4], -1.36 (inactive); in [5] it was 0.0423 (inactive); in [6], -2.14 (inactive); in test [12], 3.62 (inactive); in [14], 3.54 (inactive). Moreover, the z-score in test [15] is -0.526 (inactive); in test [16], -0.224 (inactive); in [17], -1.56 (inactive); in test [18], 0.8; in test [19] it was -1.32 (inactive).
For the compound `C=C(COC)C(=O)CC[C@H](OC(=O)c1ccccc1-c1ccccc1C(=O)O)c1ccccc1OCCO`, the composite z-score is 0.655 in the test on Lefty1; -0.179 in test [1]; 0.032 in test [3]; 0.0456 in [7]; -0.0021 in test [8]; 0.241 with Torsin-1A (Homo sapiens) [9]. Also, the composite z-score is -0.063 with Torsin-1A (Homo sapiens) [10], 1.2 in [11] and -0.196 in test [13]. The z-score in [2] was -3.05 (inactive); in test [4], -0.828 (inactive); in test [5] it was 0.844 (inactive); in [6], 0.122 (inactive); in test [12] it was 0.832 (inactive); in test [14] it was 4.88 (inactive). Besides, the z-score in [15] is 0.673 (inactive); in [16], 2.51 (inactive); in test [17] it was 0.65 (inactive); in test [18], -0.541; in [19], 2.1 (inactive).
Take `COC(=O)C1=CC(CCCO)=CC(C2CC2)N(Cc2cc3c(cc2Br)OCO3)C=C1C(=O)OC` (stereo not given): the composite z-score in the test with Lefty1 was -0.648; in test [1], 1.4; in test [3], 0.135; in test [7], 1.22; in test [8], 0.143; with Torsin-1A (Homo sapiens) [9], 0.777. Moreover, the composite z-score is 1.61 in the test with Torsin-1A (Homo sapiens) [10], -0.593 in test [11] and 0.248 in [13]. The z-score in test [2] was -1.24 (inactive); in test [4], -2.77 (inactive); in [5], 0.389 (inactive); in test [6], -0.562 (inactive); in test [12] it was 1.55 (inactive); in test [14], 2.31 (inactive). Besides, the z-score in test [15] was -1.2 (inactive); in test [16] it was -0.183 (inactive); in [17] it was -0.951 (inactive); in test [18] it was 0.771; in test [19] it was 0.0713 (inactive).
With `Cc1ccc(N2C(=O)c3ccccc3[C@](C)(C(=O)NC3CC3)[C@@H]2c2ccc(CO)cc2)nc1`, the composite z-score is -0.105 with Lefty1; 0.618 in [1]; 0.119 in test [3]; -0.468 in test [7]; 0.0053 in [8]; 0.141 with Torsin-1A (Homo sapiens) [9]. Further, the composite z-score was 1.06 in the test with Torsin-1A (Homo sapiens) [10], 0.496 in [11] and -0.0162 in test [13]. Further, the z-score in test [2] was -1.5 (inactive); in test [4], 0.0401 (inactive); in test [5], -0.619 (inactive); in [6], -0.732 (inactive); in test [12] it was 1.3 (inactive); in test [14] it was 0.262 (inactive). For the same compound, the z-score in test [15] was -0.236 (inactive); in [16], 0.151 (inactive); in [17], -0.0411 (inactive); in [18], 0.199; in [19] it was -0.712 (inactive).
As for `C#CCN1C(C(=O)OCC)OC[C@H]1c1ccccc1` (stereo not given in full), the composite z-score is 0.732 in the test on Lefty1; 0.299 in test [1]; 0.0718 in test [3]; -0.0517 in test [7]; 0.195 in test [8]; 3.34 with Torsin-1A (Homo sapiens) [9]. The composite z-score with Torsin-1A (Homo sapiens) [10] is 3.27; in [11], 0.789; in [13], -0.0061. Besides, the z-score in test [2] was -0.547 (inactive); in test [4], -2.25 (inactive); in test [5], 1.12 (inactive); in test [6], -0.678 (inactive); in test [12] it was 2.39 (inactive); in test [14], 0.0429 (inactive). The z-score in test [15] was -1.18 (inactive); in [16], 0.696 (inactive); in test [17], -2.37 (inactive); in test [18], 1.01; in test [19], 0.413 (inactive).
